Measured values as given in PubChem BioAssay (NCATS).
Values joined by “and” are separate entries in the source; they are usually repeats but may differ in a detail not shown here. Identical values can stand only once. Records with an inconclusive call do not appear. Unmarked numbers belong to inactive results. Active and inactive are the calls of the source. Unless noted, calls follow the shape of the dose curve; as a rule, active = well fitted curve in the direction sought with a large enough effect; inconclusive = small, poorly fitted or top-dose-only effect, or another doubt; inactive = no such curve, though single readings can be large; an effect the other way counts as inactive or inconclusive.

Assays:
[1] = biological target: Cellular tumor antigen p53 (Homo sapiens) (UniProt P04637); assay: Primary qHTS for small molecule compounds that upregulate eGFP-tagged delta133p53alpha (in N-terminal) cells. (AID 2060322); details: NCI-H358 eGFP-delta133p53alpha fluorescence, 24 h; activation: active compounds read high;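 also: cells pre-induced with doxycycline then dosed without doxycycline; 0% = DMSO vehicle and 100% = reference activator; nearly all actives have a fitted effect of over 75% in size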
Summary of the method: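 NCI-H358 cells pre-induced 24 h with 10 ng/ml doxycycline for eGFP-delta133p53alpha, plated dox-free and exposed 24 h at 37C to titrated compounds. Fixed, Hoechst-stained; gated GFP peak intensity by laser scanning cytometry, normalized to DMSO (0%) and 57.5 uM 5-azacytidine (100%).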

[2] = biological target: Cellular tumor antigen p53 (Homo sapiens) (UniProt P04637); assay: Primary qHTS for small molecule compounds that upregulate eGFP-tagged delta133p53alpha (in C-terminal) cells. (AID 2060324); details: NCI-H358 delta133p53alpha-eGFP (C-terminal tag), GFP fluorescence imaging, 24 h; series mostly up to 57.5 µM;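 also: 0% = DMSO wells and 100% = 57.5 µM 5-azacytidine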
Summary of the method: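 Doxycycline (100 ng/ml, 24 h) first induced the eGFP fusion in NCI-H358 C-terminal-tag cells. Washed-out cells then received titrated compounds for 24 h at 37 °C before paraformaldehyde fixation, Hoechst staining and cytometric GFP quantification.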

[3] = biological target: Aldehyde dehydrogenase, mitochondrial (Homo sapiens) (UniProt P05091); assay: qHTS for Inhibitors of the Aldehyde Dehydrogenase Family (ALDH2) Validation screens (AID 2061302; active = well fitted inhibition curve with a large enough effect; title and protocol of this record describe different tests; also: potency is read from the fitted curve at half-maximal effect); details: ALDH inhibition qHTS; series mostly up to 42.6 µM
[4] = biological target: Retinaldehyde dehydrogenase 3 (Homo sapiens) (UniProt P47895); assay: qHTS for Inhibitors of the Aldehyde Dehydrogenase Family (ALDH1A3) Validation screen (AID 2061312); details: ALDH1A3 enzyme inhibition qHTS validation, fluorescence; series mostly up to 84.7 µM; also: % is scaled to controls: 0 for no effect and ±100 for the full control effect; nearly all actives have a fitted effect of over 45% in size
[5] = BET inhibitor-based combinations targeting novel dependencies in MECOM-rearranged (r) AML: SET-2 cell line (AID 2202231); details: SET-2 AML cells viability, CellTiter-Glo luminescence, 48 h; viability: active compounds read low, concentration not given here; also: nearly all actives have a fitted effect of over 35% in size; also: potency is read from the fitted curve at half-maximal effect;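 as to viability: plate controls were DMSO treated cells for no effect and wells without cells for full effect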
Summary of the method: (§1)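 Cells were plated at 500 per well and exposed to an 11-point dose series of each drug for 48 hr. Viability was measured by CellTiter-Glo luminescence, normalized to DMSO and empty-well controls, and summarized as AUC and per-cell-line Z-AUC.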

[6] = BET inhibitor-based combinations targeting novel dependencies in MECOM-rearranged (r) AML: MV-4-11 cell line (AID 2202233); details: MV-4-11 AML viability, CellTiter-Glo luminescence, 48 h; series mostly up to 46 µM; also: nearly all actives have a fitted effect of over 45% in size; also: potency is read from the fitted curve at half-maximal effect
Summary of the method: (§2)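 Activity is given as area under the curve and as Z-AUC, mean-centred within each cell line. It comes from 11-point dose curves normalized to DMSO and empty wells. CellTiter-Glo luminescence was read after 48 hr drug exposure of 500 cells/well.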

[7] = BET inhibitor-based combinations targeting novel dependencies in MECOM-rearranged (r) AML: OCI-AML3 cell line (AID 2202232); details: CellTiter-Glo luminescence, 48 h; Potency: OCI-AML3 viability; series mostly up to 46 µM; also: nearly all actives have a fitted effect of over 35% in size; also: potency is read from the fitted curve at half-maximal effect
Summary of the method: as §1

[8] = BET inhibitor-based combinations targeting novel dependencies in MECOM-rearranged (r) AML: HNT-34 cell line (AID 2202234); details: HNT-34 AML viability, CellTiter-Glo luminescence, 48 h; series mostly up to 46 µM; also: nearly all actives have a fitted effect of over 35% in size; also: potency is read from the fitted curve at half-maximal effect
Summary of the method: as §2

[9] = BET inhibitor-based combinations targeting novel dependencies in MECOM-rearranged (r) AML: UCSD-AML1 cell line (AID 2202235); details: UCSD-AML1 AML cells viability, CellTiter-Glo, 48 h; series mostly up to 46 µM; also: nearly all actives have a fitted effect of over 40% in size; also: potency is read from the fitted curve at half-maximal effect
Summary of the method: as §2

[10] = BET inhibitor-based combinations targeting novel dependencies in MECOM-rearranged (r) AML: AML-191 cell line (AID 2202236; also: nearly all actives have a fitted effect of over 35% in size; also: potency is read from the fitted curve at half-maximal effect); details: AML-191 viability, CellTiter-Glo luminescence, 48 h; series mostly up to 46 µM
Summary of the method: as §1

[11] = BET inhibitor-based combinations targeting novel dependencies in MECOM-rearranged (r) AML: AML-194 cell line (AID 2202237; also: nearly all actives have a fitted effect of over 40% in size; also: potency is read from the fitted curve at half-maximal effect); details: AML-194 (MECOM-r AML) viability, CellTiter-Glo, 48 h; series mostly up to 46 µM
Summary of the method: as §1

Sequence of Cellular tumor antigen p53 (Homo sapiens) (P04637 whole entry, looked up, the tested form may be a part): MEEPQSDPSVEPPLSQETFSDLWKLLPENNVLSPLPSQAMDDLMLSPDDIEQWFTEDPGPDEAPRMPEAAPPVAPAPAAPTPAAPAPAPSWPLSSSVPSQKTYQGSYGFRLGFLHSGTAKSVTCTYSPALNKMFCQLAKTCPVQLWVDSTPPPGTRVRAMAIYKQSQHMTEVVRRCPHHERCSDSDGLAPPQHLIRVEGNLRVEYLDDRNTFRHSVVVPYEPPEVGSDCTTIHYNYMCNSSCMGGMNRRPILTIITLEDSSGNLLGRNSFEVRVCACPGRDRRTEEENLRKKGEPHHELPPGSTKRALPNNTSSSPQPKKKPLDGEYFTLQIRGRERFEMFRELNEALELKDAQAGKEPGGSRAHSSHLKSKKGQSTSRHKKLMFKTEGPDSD

Structure (SMILES) | activation [1] | Potency [2] | Potency [3] | Potency [4] | Potency [5] | Potency [6] | Potency [7] | Potency [8] | Potency [9] | Potency [10] | Potency [11] | viability [5]
CN(C)C(=O)C(CCN1CCC(O)(c2ccc(Cl)cc2)CC1)(c1ccccc1)c1ccccc1 | 62.2% and -46.1% | inactive | inactive | inactive | 14.8 µM (active) | 20.9 µM (active) |  |  |  |  |  | 
Oc1ccc2ccccc2c1SSc1c(O)ccc2ccccc12 | -0.0951% | inactive | 14.1 µM (active) | inactive |  | 16.6 µM (active) | 6.61 µM (active) | 18.6 µM (active) | 23.5 µM (active) | 20.9 µM (active) | 20.9 µM (active) | 
Clc1ccc(C(c2ccc(Cl)cc2)n2cc[n+](CC(OCc3ccc(Cl)cc3Cl)c3ccc(Cl)cc3Cl)c2)cc1 (centres undefined) | 29.4% | inactive | inactive | inactive |  |  | 5.9 µM (active) | 9.34 µM (active) |  | 18.6 µM (active) | 26.3 µM (active) | 
O=Nc1c(-c2c(O)[nH]c3cc(Br)ccc23)[nH]c2ccccc12 | 17.1% and -39.3% | inactive | inactive |  | 5.25 µM (active) | 0.263 µM (active) | 11.8 µM (active) | 2.63 µM (active) | 13.2 µM (active) |  | 14.8 µM (active) | 
Nc1nc(N)c(N=O)c(OCC2CCCCC2)n1 | -20.9% | inactive | inactive | inactive |  |  |  | 5.25 µM (active) | 3.32 µM (active) |  |  | 
CN1C(C(=O)Nc2ccccn2)=C(O)c2ccccc2S1(=O)=O | -0.565% and -12.3% and -20.6% | inactive | inactive |  |  | inactive | inactive | inactive | inactive | inactive | inactive | 105%
